Structures are written as SMILES. Screen size: about 330,000 compounds; about 1,900 (0.58%) were called active.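 How the source made its calls: active means inhibition of aptamer binding above 40%, roughly 3 SD of noise, on plates passing a quality check; inactive means the rest.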 Many of the other results were omitted from the sample, so actives are more common in it than they were.

In this experiment the target is Beta-adrenergic receptor kinase 1 (Homo sapiens) (UniProt P25098). The experiment in a line: compounds blocking aptamer binding on GRK2 – biochemical, human GRK2, bead flow cytometry, HTS, primary screen (AID 488847).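 Further: median bead fluorescence of bound FAM aptamer so fluorescent compounds give negative values.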 The note with it: FAM-aptamer displacement from GRK2, at 10 µM, hits give high values. A general note: In flow cytometry, cells or beads pass a laser one at a time.
Beta-adrenergic receptor kinase 1 (Homo sapiens), sequence (P25098 whole entry, looked up): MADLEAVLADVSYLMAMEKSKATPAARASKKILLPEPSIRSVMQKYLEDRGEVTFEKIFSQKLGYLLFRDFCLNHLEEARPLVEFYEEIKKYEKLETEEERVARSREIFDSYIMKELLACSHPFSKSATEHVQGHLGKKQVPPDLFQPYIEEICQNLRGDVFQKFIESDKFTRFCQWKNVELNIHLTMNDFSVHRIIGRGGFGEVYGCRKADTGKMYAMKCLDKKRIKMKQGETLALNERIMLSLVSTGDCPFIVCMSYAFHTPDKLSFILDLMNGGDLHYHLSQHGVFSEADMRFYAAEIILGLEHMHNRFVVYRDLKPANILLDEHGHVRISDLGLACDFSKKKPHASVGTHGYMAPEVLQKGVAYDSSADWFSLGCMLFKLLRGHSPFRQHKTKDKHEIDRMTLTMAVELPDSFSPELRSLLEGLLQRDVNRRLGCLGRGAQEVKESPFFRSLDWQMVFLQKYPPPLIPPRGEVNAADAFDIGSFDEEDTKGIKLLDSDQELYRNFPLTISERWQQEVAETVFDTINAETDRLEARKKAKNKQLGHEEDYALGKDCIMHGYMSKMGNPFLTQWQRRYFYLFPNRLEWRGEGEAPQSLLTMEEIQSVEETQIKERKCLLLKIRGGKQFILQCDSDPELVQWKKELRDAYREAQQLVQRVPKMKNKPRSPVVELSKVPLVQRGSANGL
Consider `OCCC1CN(Cc2ccc(Oc3ncccn3)cc2)CCN1CCc1ccccc1` (stereo not drawn), for which the inhibition of aptamer binding is 0% (inactive). The result for `O=c1[nH]nc(Cc2ccccn2)c2ccccc12` reads 0% (inactive); that for `COCCn1c(N)c(NCc2ccccc2)c(=O)[nH]c1=O`, 47% (active); that for `COc1ccc(C2c3ccc(O)cc3Oc3ncn(CCCO)c(=N)c32)cc1OC` (stereo not drawn), 0% (inactive).

Regarding `COc1cc(C(=O)N(Cc2ccc(N(C)C)cc2)C2CCS(=O)(=O)C2)cc(OC)c1OC` (stereo not drawn), the inhibition of aptamer binding was 0% (inactive). The result for `CC1(c2cccc([N+](=O)[O-])c2)CC(C)(C)N(C(=O)c2ccccc2)c2ccccc21` (stereo not drawn) reads 0% (inactive); that for `CSc1ccc(/C=C2\NC(=O)NC2=O)cc1`, 46% (active). The result for `CSc1nnc(SCc2nc3sc(C(=O)O)c(C)c3c(=O)[nH]2)s1` reads 13% (inactive).

With `CCOC(=O)C1CCN(C(c2cc3cc(C)cc(C)c3[nH]c2=O)c2nnnn2C2CCCCC2)CC1` (stereo not drawn), the inhibition of aptamer binding was 0% (inactive).

Turning to `CCC1Oc2ccccc2N(CC(=O)NCCCN2CCN(CC)CC2)C1=O` (stereo not drawn), the inhibition of aptamer binding was 0% (inactive). In the case of `Cc1ccc(S(=O)(=O)C2(S(=O)(=O)c3ccc(C)cc3)CCCC2)cc1`, the inhibition of aptamer binding is 0% (inactive). The figure for `COc1ccc(Cl)cc1NC(=O)CCS(=O)(=O)c1cc2c(cc1C)NC(=O)CO2` is 80% (active). The figure for `C/C(=N\N=C(N)N)c1ccc(Cl)cc1` is 0% (inactive). `O=C(COC(=O)CSc1ccccc1)Nc1ccc(F)cc1F`: the inhibition of aptamer binding was 3% (inactive). Take `CC1O[C@H](OC2C(COC3OC(CO)C(O)[C@H](O)C3O)OC(OC3CC[C@]4(C)C(CC[C@@]5(C)[C@@H]4C=C[C@]46OC[C@@]7(CCC(C)(C)C[C@H]74)C(O)C[C@@]56C)C3(C)C)C(O)C2O)C(O)C(O)C1O` (stereo partly drawn): the inhibition of aptamer binding was 0% (inactive). For `COc1ccc(Nc2cc(Sc3ccc(OC)cc3)ncn2)cc1`, the inhibition of aptamer binding was 46% (active). The figure for `O=c1[nH]c(CCl)nc2cc(-c3ccc(Cl)cc3)sc12` is 0% (inactive); for `CC(NC(=O)c1ccc(N2CCNCC2)c([N+](=O)[O-])c1)C12CC3CC(CC(C3)C1)C2` (stereo not drawn) it is 0% (inactive); for `O=C(Nc1ccc(-c2nnc(-c3ccccc3)o2)cc1)c1ccc(Br)o1` it is 92% (active). The figure for `CC(c1nnc(SCC(=O)Nc2sccc2C#N)n1-c1ccc(Cl)cc1)N(C)C` (stereo not drawn) is 0% (inactive); for `CC1CCCCC1NC(=O)c1cc(=O)[nH]c2ccccc12` (stereo not drawn) it is 0% (inactive); for `CCN1CCN(CC(=O)Nc2sc3c(c2C#N)CCC3)CC1` it is 0% (inactive). The result for `CCC1(C(=O)c2ccccc2)C(c2cccc([N+](=O)[O-])c2)C1(C(=O)OC)C(=O)OC` (stereo not drawn) reads 0% (inactive).

The values above are taken from PubChem BioAssay AID488847 (NMMLSC, 2010).
